The entries come from a sample that favours hits as a whole.
TbREL1 primary: TbREL1 RNA ligase inhibitors, primary screen, biochemical, FRET fluorescence | RNA-editing ligase 1, mitochondrial (Trypanosoma brucei brucei), P86926 | TbREL1 RNA ligation | inhibition, % at 9.66 µM | 89,000 tested, 0.49% active;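 active = inhibition above the mean inhibition across all screened compounds plus 3 SD, cut at about 11% in these data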;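 note: 0% = plate median of test wells and 100% = NSC42067 control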
Target sequence (P86926 whole entry, looked up): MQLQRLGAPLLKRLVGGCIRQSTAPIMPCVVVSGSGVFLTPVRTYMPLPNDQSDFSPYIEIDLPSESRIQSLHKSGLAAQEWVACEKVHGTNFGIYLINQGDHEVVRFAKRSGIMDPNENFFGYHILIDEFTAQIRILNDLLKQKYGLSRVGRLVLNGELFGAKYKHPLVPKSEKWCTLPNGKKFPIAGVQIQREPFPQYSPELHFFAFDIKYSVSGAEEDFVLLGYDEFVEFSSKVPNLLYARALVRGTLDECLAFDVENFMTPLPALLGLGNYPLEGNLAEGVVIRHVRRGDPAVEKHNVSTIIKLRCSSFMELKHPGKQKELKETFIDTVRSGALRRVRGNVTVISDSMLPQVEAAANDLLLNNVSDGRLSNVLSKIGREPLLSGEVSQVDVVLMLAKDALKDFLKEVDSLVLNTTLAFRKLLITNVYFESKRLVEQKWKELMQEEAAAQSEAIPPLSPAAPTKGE
TbREL1 conf: TbREL1 RNA ligase inhibitors, confirmation, biochemical, FRET fluorescence, triplicate; 390 tested, 37% active; TbREL1 RNA ligation; shares compounds with TbREL1 primary; inhibition, % at 9.66 µM;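 active = mean inhibition across replicates above a set limit taken from the earlier primary screen, cut at about 11% in these data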;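 note: 0% = REL1 with substrate and DMSO and 100% = REL1 plus control inhibitor NSC42067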
The depositor's hits bear a star.

SMILES | TbREL1 primary | others
COc1ccc(/C=N/N=C(/N)N[N+](=O)[O-])c(OC)c1 | 1
NP(=O)(OCCCc1ccccc1)Oc1ccccc1Cl (stereo unspecified) | 0
O=c1[nH]c2ccccc2n1C1CCN(C(c2ccccc2OC(F)(F)F)c2nnnn2-c2ccc3c(c2)OCCO3)CC1 (stereo unspecified) | 2
N/C(=N\N=C/c1ccc(-c2ccc(O)c(C(=O)O)c2)o1)N[N+](=O)[O-] | 49* | TbREL1 conf=17*
CCCNC(=O)N1[C@H]2CC[C@@H]1C(C(=O)OC)=C(c1ccccc1)C2 | 0
Brc1ccc(-[n+]2c(-c3ccccc3)cc(-c3ccccc3)cc2-c2ccccc2)cc1 | 12* | TbREL1 conf=4
COc1ccc(-c2ccc3c(c2)CN(c2cccc(Cl)c2)Cc2cnnn2-3)cc1 | 15* | TbREL1 conf=5
C[N+]1=C(N)NC2=C3CCCCC3ONC2C1 (stereo unspecified) | 6
CC1CCCCN1C(=O)c1ccc(N2CC3CC(C2)c2cccc(=O)n2C3)c([N+](=O)[O-])c1 (stereo unspecified) | -3
Cc1cccn2c(NCC3CCCO3)c(C(C)C)nc12 (stereo unspecified) | -1
Oc1ccccc1-[n+]1c(-c2ccccc2)cc(-c2ccccc2)cc1-c1ccccc1 | 0
Cc1cc(/C=C2/C(=O)NC(=O)N(c3ccccc3)C2=O)c(C)n1-c1ccc(F)cc1 | 3
Nc1c(C(=O)NC2CCCC2)c2nc3ccccc3nc2n1CC1CCCO1 (stereo unspecified) | 27* | TbREL1 conf=12*
Cc1cc(O)c2c(c1)C(=O)[C@@]13C(=C2O)C(=O)[C@H]2C(O)[C@@H]1[C@H]1C(O)[C@@H]3C(=O)C3=C(O)c4c(O)cc(C)cc4C(=O)[C@@]312 (stereo partly specified) | 32* | TbREL1 conf=63*
COC(=O)C1=C(c2c(C)noc2C)C[C@@H]2CC[C@H]1N2C(=O)N1CCC(O)(c2ccc(Cl)cc2)CC1 | -1
Clc1cccc(N2Cc3cc(N4CCOCC4)ccc3-n3nncc3C2)c1 | -1
CCC(C)OC(=O)c1c(N)n(Cc2cccs2)c2nc3ccccc3nc12 (stereo unspecified) | 7
COC(=O)C1=C(c2cccc(OCc3ccccc3)c2)C[C@@H]2CC[C@H]1N2C(=O)NCCOc1ccccc1 | 2
CCCOC(=O)c1ccc(-[n+]2c(-c3ccccc3)cc(-c3ccccc3)cc2-c2ccccc2)cc1 | 10
CN1CCN(c2ccc(N)cc2)CC1 | 17* | TbREL1 conf=11
O=C(CNCc1c(F)cccc1F)N1CCC2(CC1)OCCO2 | 1
O=P(NC(c1ccccc1)c1ccccc1)(Oc1ccccc1)Oc1ccccc1 | -1
COc1ccc(-n2nnnc2C(c2ccnc3ccccc23)N2CCC(n3c(=O)[nH]c4ccccc43)CC2)cc1 (stereo unspecified) | 3
Cc1nc2c(=O)n(C)c(=O)nc-2n(C)n1 | 64* | TbREL1 conf=89*
[O-]c1ccccc1-[n+]1c(-c2ccccc2)cc(-c2ccccc2)cc1-c1ccccc1 | 8
SMILES | TbREL1 primary | others
N#CC1c2ccccc2-n2nncc2CN1C(=O)c1ccccc1F (stereo unspecified) | -1
CCN(CC)S(=O)(=O)c1cc(NC(=O)C(C)N2CC=C(c3ccccc3)CC2)ccc1C (stereo unspecified) | 0
COCCN1C(=O)NC(=O)/C(=C\c2ccc(Br)cc2)C1=O | 6
COCCCn1c(N)c(C(=O)OCCOC)c2nc3ccccc3nc21 | 8
COC(=O)C1=C(c2cccc(C#N)c2)C[C@@H]2CC[C@H]1N2C(=O)NCCOc1ccc(OC)cc1 | -1
C[n+]1c(-c2ccccc2)cc(CCCCc2cc(-c3ccccc3)[n+](C)c(-c3ccccc3)c2)cc1-c1ccccc1 | 13*
Nc1ccnn1C1CCNCC1 | 23* | TbREL1 conf=5
CN1CCN(c2ccc(NC(=O)C(C)(C)C)cc2)CC1 | -1
Cc1ccc(-n2nc(C)cc2NC(=O)COc2cc(C)cc3oc(=O)c4c(c23)CCC4)cc1 | 2
COC(=O)C1=C(c2cc3ccccc3s2)C[C@@H]2CC[C@H]1N2C | -2
COC(=O)C1=C(c2ccc(F)cc2OCc2ccccc2)C[C@@H]2CC[C@H]1N2C(=O)NCC1CC1 | -1
COC12c3ccccc3-c3ccccc3C1C(C(=O)O)C2C(=O)O (stereo unspecified) | 0
CN1CCC(n2nccc2N)CC1 | 1
O=C1c2ccccc2-n2nncc2C2c3cc(Br)ccc3CCN12 (stereo unspecified) | 0
Cc1sc2nc(COC(=O)Cc3ccccc3)[nH]c(=O)c2c1C | 0
CC(=O)C1(c2ccccc2)CCN(C(=O)C2CCC(=O)N(CCc3cccc(F)c3)C2)CC1 (stereo unspecified) | 1
COC(=O)C1=C(c2ccc(-c3ccccc3)c(F)c2)C[C@@H]2CC[C@H]1N2C(=O)NC1Cc2ccccc2C1 | -1
S=P(c1ccccc1)(c1ccccc1)c1c[n+](Cc2ccccc2)c2ccccn12 | 5
CSc1ncc(/C=C2/C(=O)NC(=O)N(c3ccc(Cl)cc3)C2=O)cn1 | -2
Cc1ccc(-c2cc(-c3ccccc3)cc(-c3ccccc3)[n+]2-c2ccc(C(=O)O)cc2)cc1 | -1

Bioassay records deposited in PubChem BioAssay by The Scripps Research Institute Molecular Screening Center.
